# Assay results taken from PubChem BioAssay AID1259417 (TB Discovery Research, Infectious Disease Research Institute, 2018).
# Screen size: about 1,100 compounds; about 760 (69%) were called active. How the calls were made is not given here. The set was probably picked from earlier hits. Some of the results follow.
# Experiment: M. tuberculosis growth inhibition, HTS (AID 1259417);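 further: bacteria grown with compound for 5 days at 37 °C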
# Conditions: stronger effect = higher value, concentration not given here
# [1] = M. tuberculosis DsRed fluorescence growth inhibition
# [2] = M. tuberculosis growth inhibition
Compound,inhibition [1],inhibition [2] [%]
O=C(Nc1nnc(-c2cc(Cl)ccc2Cl)o1)c1ccccc1F,59.5% (active),79.5
CCOC(=O)COc1ccc(S(=O)(=O)N2CCc3ccccc3C2)cc1,80.1% (active),96.9
N#CCCN(Cc1ccccc1)C(=S)NC(=O)c1ccccc1,-2.05% (inactive),0.14
Cc1ccc(C(=O)NCCC2=CCCCC2)cc1Br,86.6% (active),67.2
COc1ccc(SN=C2C(C)=CC(=O)C=C2C)cc1,5.38% (inactive),20
O=C(COc1cccc2ccccc12)c1ccc(Cl)cc1,17% (active),36.9
NC(=O)c1c(NC(=O)c2cc3ccccc3oc2=O)sc2c1CCCCCC2,3.53% (inactive),-10.8
O=C(CSc1nnc(Cc2ccccc2)o1)Nc1ccc2c(c1)OCO2,5.38% (inactive),-1.39
O=C(Nc1nnc(-c2ccc(Br)cc2)o1)c1cc(Cl)sc1Cl,8.56% (inactive),28.1
COc1ccccc1NC(=O)CSc1nc(-c2ccccc2)cc(C(F)(F)F)c1C#N,0.888% (inactive),24.8
CCOc1ccc(NC(=O)c2c(NC(=O)CNCCN3CCOCC3)sc3c2CCC3)cc1,100% (active),101
CCOC(=O)c1c(-c2ccc(OC)c(OC)c2)csc1NC(=O)c1cccc(OC)c1OC,4.18% (inactive),-8.63
O=C(Nc1nnc(-c2ccc3c(c2)CCCC3)o1)c1ccc([N+](=O)[O-])s1,79% (active),93.9
NC1CCN(c2c(F)cc3c(=O)c(C(=O)O)cn(C4CC4)c3c2Cl)C1 (stereo not drawn),99.8% (active),100
O=C(COc1ccc(Cl)cc1)Nc1ccc(Cc2ccncc2)cc1,-0.257% (inactive),-2.75
COC(=O)COc1ccc(NC(=O)c2ccccc2F)cc1,77.8% (active),78.9
COC(=O)c1c(NC(=O)c2cccc(OC)c2)sc2c1C(C(=O)OC)CC2 (stereo not drawn),1.52% (inactive),-13.4
CCOC(=O)c1c(NC(=O)C2COc3ccccc3O2)sc2c1CC(C)(C)NC2(C)C (stereo not drawn),29.1% (inactive),-2.75
CC1(C)C=Cc2c(nc3ccccc3c2NCc2ccccc2)C1,16.7% (active),35.8
O=C(CSc1nc2cc(Cl)ccc2o1)NCCc1ccccc1,85.8% (active),53
CCc1ccc(OCC(=O)Nc2ccc(N3CCN(C(=O)c4cccs4)CC3)c(Cl)c2)cc1,0.597% (inactive),-20.3
O=C(/C=C/c1cccc([N+](=O)[O-])c1)c1cccs1,94.6% (active),96.5
CCCn1nnnc1NC(=O)c1cccs1,18.2% (inactive),29.4
COC(=O)c1c(NC(=O)c2c(F)c(F)c(F)c(F)c2F)sc2c1CCC2,98.2% (active),95.8
O=C(CC12CC3CC(CC(C3)C1)C2)Nc1ccc2c(c1)OCCO2,40.1% (active),16.6
c1ccc(-c2nc(NCCCn3ccnc3)c3oc4ccccc4c3n2)cc1,98.9% (active),99.5
CCc1nnc(NC(=O)c2cc3ccccc3oc2=O)s1,1% (active),47

Compound,inhibition [1],inhibition [2] [%]
Cc1ccc(CSCC(=O)Nc2ccc(Cl)c(Cl)c2)cc1,2.65% (inactive),11.4
Cc1cccc(OCc2nnc(SCC(=O)OC3CCCCC3)o2)c1,82.9% (active),94.9
COc1ccc(-c2nnc(SCC(=O)OC3CCCCC3)o2)cc1OC,50.5% (active),80.2
CC(=O)Oc1cccc2ccc(C=Cc3cccc(Br)c3)nc12,87.4% (active),84
O=S(=O)(Nc1cc(Br)c(O)c2ccccc12)c1ccc(F)cc1,3.24% (inactive),-11.2
Cc1ccc(-c2nnc(NC(=O)c3ccccc3Br)o2)c(C)c1,6.55% (inactive),19.3
CCc1nc2sc(C(=O)NCc3ccc(F)cc3)c(N)c2c(C(F)(F)F)c1C,41.1% (active),20.9
COc1cccc(C(=O)Nc2sc3c(c2C(N)=O)CCCCCC3)c1,-2.93% (inactive),-15.5
Clc1ccc(-c2nnc(SCc3ccon3)o2)c(Cl)c1,82.2% (active),64.9
C[n+]1c2n(c3ccccc31)N=C(c1cc(C(C)(C)C)c(O)c(C(C)(C)C)c1)CS2,-2.19% (inactive),3.98
Cc1ccc(CSc2nnc(CCCCCNC(=O)OC(C)(C)C)o2)cc1,30.6% (active),36.2
NC(=O)c1c(NC(=O)c2cccc(F)c2)sc2c1CCC2,-2.04% (inactive),-14.1
CCOC(=O)CSc1ccc(-c2nc3cc(C)c(C)cc3[nH]2)cn1,94.3% (active),96
CC(C)(C)NCCCCOc1ccc(Cl)cc1C(C)(C)C,59% (active),43.9
O=C(Nc1ccc(S(=O)(=O)N2CCC(c3nc4ccccc4[nH]3)CC2)cc1)c1cccc(Cl)c1,0.997% (inactive),-16
Cc1cc(C(C)(C)C)ccc1OCCCCn1ccnc1,99.4% (active),99.7
COc1c(N2C[C@@H]3CCCN[C@@H]3C2)c(F)cc2c(=O)c(C(=O)O)cn(C3CC3)c12,101% (active),100
O=C1C=C(c2ccccc2)C(=O)c2ccccc21,12% (active),58.3
Cc1ccc(-c2csc(NC(=O)C[n+]3cc(-c4ccc(C)cc4)n4c3CCC4)n2)cc1,13.7% (inactive),7.92
O=C(CSc1ccc(Br)cc1)Nc1cccc(Cl)c1,7.93% (inactive),16.8
COC(=O)CSc1ncnc2c1sc1nc3c(cc12)COC(C)(C)C3,48.1% (active),-1.03
Cc1ccc(-c2csc(Nc3ccc(C(=O)O)c(O)c3)n2)cc1,94.8% (active),94.9
C1=CC2CC1CC2CN1CCC(N(CCc2ccccc2)Cc2ccccc2)CC1 (stereo not drawn),99.4% (active),96.9
O=C(OCC#CCSc1nc2ccccc2o1)c1ccco1,59.9% (active),68.2
CC1CC(C)CN(C(=O)Nc2ccc(Cl)c(Cl)c2)C1 (stereo not drawn),9.98% (inactive),2.73
O=C(Nc1nnc(-c2ccc(Br)cc2)o1)c1ccccc1F,80.9% (active),94.2
CCOC(=O)COc1ccc(S(=O)(=O)Nc2c(C)cccc2CC)cc1,53% (active),92.2
